In PubChem BioAssay AID540333 (Southern Research Specialized Biocontainment Screening …, 2011):
Screen size: about 10,000 compounds; about 320 (3.2%) were called active. Rule as the data show it: active = CPE inhibition mostly above about 9.1% (no sharp cut-off); inactive = mostly below about 7.2%. What follows is part of a selection rich in actives, with near analogues and random picks from the rest.

Assay: Dengue virus cytopathic effect inhibitors, cell-based, CPE readout, HTS (AID 540333)
Settings: Dengue virus CPE inhibition in host cells, at 20 µM; active compounds read high

Structure (SMILES) | CPE inhibition
COc1ccc(C)cc1NCC(=O)Nc1ccc(C(C)(C)C)cc1 | 15.4% (active)
Cc1cc(C)cc(NC(=O)CSc2nc3c(oc4ccccc43)c(=O)n2-c2ccccc2)c1 | 0.68% (inactive)
O=C(CN1C2=NCCCN2c2ccccc21)c1cccc(Br)c1 | 4% (inactive)
O=C1N(c2cccc(Cl)c2)C(c2ccc(Cl)cc2)N2CCCN12 (stereo not given) | 4.13% (inactive)
COc1ccc(NC(=O)c2ccc3c(c2)S(=O)(=O)c2ccccc2C3=O)cc1 | 1.25% (inactive)
Cc1ccc(Cn2c(SCC(=O)N3CC(=O)Nc4ccccc43)nc3ccccc3c2=O)cc1 | 22.3% (active)
c1cnc2cc(-c3ccsc3)ncc2c1 | 0.12% (inactive)
S=C(Nc1ccccc1Oc1ccccc1)Nc1cccc(Cl)c1Cl | 12.8% (active)
O=C(Nc1cccc(Cl)c1)c1ccc(F)c(S(=O)(=O)NCc2cccs2)c1 | 11.8% (active)
CCOC(=O)c1c(C)[nH]c(C)c1C(=O)COC(=O)/C=C/c1ccc(OC(F)F)cc1 | 10.1% (active)
CC(C)(C)N1C(=O)[C@H]2[C@@H](c3ccc(Br)cc3)N3C(=O)N(c4ccccc4)C(=O)[C@@]3(C)[C@H]2C1=O | 2.17% (inactive)
Cc1ccc(NC(=O)CSc2nnc(-c3cccs3)o2)cc1S(=O)(=O)N1CCCCC1 | inactive
C#Cc1ccc([C@@H]2C=C(C(=O)O)O[C@H](OCC)[C@H]2CCCO)cc1 | 1.06% (inactive)
Cc1ccc(NC(=O)CSc2nnc(CNC(=O)C34CC5CC(CC(C5)C3)C4)n2-c2ccc(F)cc2)cc1 | 5.74% (inactive)
Cc1cc(C(=O)N/N=C/c2cc(Br)cc([N+](=O)[O-])c2O)c2ccccc2n1 | 0.34% (inactive)
O=C(NCCc1nc2ccccc2[nH]1)c1ccc(Cl)c([N+](=O)[O-])c1 | 0.05% (inactive)
CCN1C(=O)S/C(=C/c2ccc(Sc3nc4ccccc4[nH]3)o2)C1=O | 7.23% (inactive)
CC(C)c1nc(C#N)c(N2CCOCC2)o1 | inactive
COc1cccc(NC(=S)NNC(=O)Cn2nc(C(F)(F)F)cc2C)c1 | inactive
Cc1cccc(-c2nc(Nc3ccc(N4CCOCC4)cc3)c3ccccc3n2)c1 | inactive
COc1cc(/C=C2/C(=O)NN(c3cccc(C)c3)C2=O)ccc1OC(=O)c1ccco1 | 8.68% (inactive)
CC(=O)CC[C@@H](C)O[C@@H]1OC(C)[C@H](O)CC1O (stereo not given in full) | 0.175% (inactive)
Cc1ccc(SCCNC(=O)/C=C/c2cccc([N+](=O)[O-])c2)cc1 | 6.54% (inactive)
O=C(COC(=O)C12CC3CC(CC(C3)C1)C2)Nc1ccc([N+](=O)[O-])cc1Cl | 1.98% (inactive)
Cc1ccccc1NC(=S)NCC(c1cccnc1)N1CCOCC1 (stereo not given) | inactive
